# Measured values: PubChem BioAssay (Tox21)
# A number with no mark means an inactive call. Results filed as inconclusive are left out. Entries that show only a call come without a potency. Active and inactive are the calls of the source. Unless noted, calls follow the shape of the dose curve; as a rule, active = well fitted curve in the direction sought with a large enough effect in the repeat runs; inconclusive = weak or mixed curves; inactive = no such curve, though single readings can be large; an effect the other way counts as inactive or inconclusive.
# Columns and labels:
# [1] = molecular target: Thyrotropin receptor (Homo sapiens) (UniProt P16473); assay: qHTS assay to identify small molecule antagonists of the thyroid stimulating hormone receptor (TSHR) signaling pathway (AID 1259385; calls by dose curve; also: nearly all actives have a fitted effect of over 20% in size; also: potency is read from the fitted curve at half-maximal effect)
# Sequence of Thyrotropin receptor (Homo sapiens) (P16473 whole entry, looked up): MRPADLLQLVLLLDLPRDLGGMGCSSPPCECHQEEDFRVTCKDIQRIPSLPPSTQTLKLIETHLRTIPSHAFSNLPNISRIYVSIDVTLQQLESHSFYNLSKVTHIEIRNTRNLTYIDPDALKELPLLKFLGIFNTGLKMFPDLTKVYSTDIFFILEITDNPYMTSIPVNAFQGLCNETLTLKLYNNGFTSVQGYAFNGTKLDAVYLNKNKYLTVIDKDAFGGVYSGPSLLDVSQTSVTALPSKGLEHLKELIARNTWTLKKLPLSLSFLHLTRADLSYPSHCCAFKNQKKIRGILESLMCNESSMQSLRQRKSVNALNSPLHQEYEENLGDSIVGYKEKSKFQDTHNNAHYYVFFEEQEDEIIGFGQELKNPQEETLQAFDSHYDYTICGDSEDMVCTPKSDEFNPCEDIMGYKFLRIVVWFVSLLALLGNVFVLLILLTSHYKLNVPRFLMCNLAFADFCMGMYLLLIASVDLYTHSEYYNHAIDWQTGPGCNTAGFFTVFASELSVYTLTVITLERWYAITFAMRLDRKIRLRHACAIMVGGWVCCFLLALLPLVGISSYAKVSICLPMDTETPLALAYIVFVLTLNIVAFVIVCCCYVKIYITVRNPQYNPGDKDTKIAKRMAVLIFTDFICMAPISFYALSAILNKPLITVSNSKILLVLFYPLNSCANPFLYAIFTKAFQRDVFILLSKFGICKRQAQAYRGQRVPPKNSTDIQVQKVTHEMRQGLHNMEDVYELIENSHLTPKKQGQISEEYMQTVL
# How it was run: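 Antagonist mode: compound-treated TSHR-expressing HEK293 cells were stimulated with 1.5 ng/mL TSH (final) in presence of Ro20-1724 for 30 min at RT. HTRF cAMP detection after 1 h; each compound tested at 15 concentrations, triplicate.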
# [2] = qHTS assay to identify small molecule agonists of the estrogen receptor alpha (ER-alpha) signaling pathway in the presence of an antagonist - cell viability counter screen (AID 1259386);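 also: series mostly up to about 92 µM; cells exposed to compounds for 22 h at 37 °C before the viability read; nearly all actives have a fitted effect of over 30% in size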
# How it was run: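 Cells are starved of estrogens for 5 days in charcoal-stripped serum, seeded for 24hr and co-treated with ICI-182,780 (10.0nM final) and test compounds. After 22hr at 37C, viability is read as CellTiter-Fluor fluorescence.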
# [3] = molecular target: Progesterone receptor (Homo sapiens) (UniProt P06401); assay: qHTS assay to identify small molecule agonists of the progesterone receptor (PR) signaling pathway (AID 1346784; calls by dose curve; also: nearly all actives have a fitted effect of over 30% in size; also: potency is read from the fitted curve at half-maximal effect)
# Sequence of Progesterone receptor (Homo sapiens) (P06401 whole entry, looked up): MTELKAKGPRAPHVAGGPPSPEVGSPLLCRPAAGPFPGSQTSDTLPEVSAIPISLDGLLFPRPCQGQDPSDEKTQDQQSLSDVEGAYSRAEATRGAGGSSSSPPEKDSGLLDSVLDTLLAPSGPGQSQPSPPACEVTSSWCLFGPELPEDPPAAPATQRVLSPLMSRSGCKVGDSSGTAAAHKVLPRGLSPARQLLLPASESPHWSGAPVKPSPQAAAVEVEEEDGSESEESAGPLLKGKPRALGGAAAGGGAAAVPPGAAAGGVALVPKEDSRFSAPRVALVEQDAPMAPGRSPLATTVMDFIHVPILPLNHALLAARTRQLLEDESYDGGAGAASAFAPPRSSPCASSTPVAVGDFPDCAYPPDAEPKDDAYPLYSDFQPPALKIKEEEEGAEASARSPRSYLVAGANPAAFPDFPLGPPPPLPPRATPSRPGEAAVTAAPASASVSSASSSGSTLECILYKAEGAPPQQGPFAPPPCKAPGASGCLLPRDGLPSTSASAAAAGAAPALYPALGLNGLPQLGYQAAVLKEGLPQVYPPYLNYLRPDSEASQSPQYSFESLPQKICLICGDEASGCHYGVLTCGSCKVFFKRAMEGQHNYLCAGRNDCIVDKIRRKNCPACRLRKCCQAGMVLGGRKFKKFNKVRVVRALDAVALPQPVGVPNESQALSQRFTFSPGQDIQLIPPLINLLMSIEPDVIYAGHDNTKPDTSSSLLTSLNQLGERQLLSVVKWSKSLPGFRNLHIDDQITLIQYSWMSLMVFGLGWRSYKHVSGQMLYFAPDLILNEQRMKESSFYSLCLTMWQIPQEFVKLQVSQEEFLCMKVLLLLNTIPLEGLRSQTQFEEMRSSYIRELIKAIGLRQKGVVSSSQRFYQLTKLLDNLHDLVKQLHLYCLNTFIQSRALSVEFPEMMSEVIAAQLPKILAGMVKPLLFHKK
# How it was run: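 Compounds were tested for PR agonism in HEK 293T cells bearing a beta-lactamase gene under UAS control. Treatment lasted 16 hr at 37C; signal came from fluorescence of a FRET substrate.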
# [4] = molecular target: Progesterone receptor (Homo sapiens) (UniProt P06401); assay: qHTS assay to identify small molecule antagonists of the progesterone receptor (PR) signaling pathway (AID 1346795; active = well fitted inhibition curve with a large enough effect in the signal ratio in the repeat runs, not every such curve was filed as active; the % refers to the signal ratio; also: potency is read from the fitted curve at half-maximal effect)
# How it was run: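 In HEK293T cells bearing the PR-UAS-bla reporter, compound effects on promegestone-driven (1 nM) beta-lactamase expression are assessed after 16 hr using a fluorescent FRET substrate incubated 2 hr at room temperature.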
# [5] = qHTS assay to identify small molecule antagonists of the progesterone receptor (PR) signaling pathway - cell viability counter screen (AID 1346798); also: nearly all actives have a fitted effect of over 50% in size; also: potency is read from the fitted curve at half-maximal effect; as to activity change, negative = cytotoxicity: series mostly up to about 92 µM
# How it was run: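 Following a 4 hr attachment, PR-UAS-bla HEK293T cells in charcoal-stripped FBS medium were exposed to compounds with R5020 for 16 hr; CellTiter-Glo was added and luminescence read after 30 min at room temperature.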
# [6] = qHTS assay to identify small molecule agonists of the progesterone receptor (PR) signaling pathway - cell viability counter screen (AID 1346799; calls by dose curve; also: nearly all actives have a fitted effect of over 45% in size; also: potency is read from the fitted curve at half-maximal effect)
# How it was run: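 Here, 3,000 PR-UAS-bla HEK293T cells per well were treated with compounds for 16 hr after a 6 hr preincubation at 37C and 5% CO2; cell viability is the CellTiter-Glo luminescence signal.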
# [7] = qHTS assay to identify small molecule antagonists of the TGF-beta/Smad signaling pathway - cell viability counter screen (AID 1346824); also: nearly all actives have a fitted effect of over 50% in size
# How it was run: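 Cytotoxicity counter-screen run in the same wells as the beta-lactamase Smad reporter read: CellTiter-Glo luminescence after 30 min at room temperature. HEK 293T SBE-bla cells had 5 hr compound exposure at 37 C with TGF-beta1 (0.25 ng/mL stock).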
# [8] = qHTS assay to identify small molecule agonists of the TGF-beta/Smad signaling pathway - cell viability counter screen (AID 1346829); also: top concentration of the series differs between compounds; nearly all actives have a fitted effect of over 45% in size
# How it was run: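 Here the cytotoxicity of library compounds is measured in SBE-bla HEK 293T cells treated for 5 hr, using CellTiter-Glo added to wells already read for the beta-lactamase reporter.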
# [9] = qHTS assay to identify small molecule agonists of the TGF-beta/Smad signaling pathway (AID 1346859; active = well fitted activation curve with a large enough effect in the signal ratio in the repeat runs, not every such curve was filed as active; the % refers to the signal ratio; also: series mostly up to about 77 µM)
# How it was run: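 Each well held 4,000 SBE-bla HEK 293T cells incubated overnight before compound addition; 5 hr later the cleavable FRET substrate went on for 2 hr at room temperature, and fluorescence was read at two emissions.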
# [10] = molecular target: Thyrotropin-releasing hormone receptor (Homo sapiens) (UniProt P34981); assay: qHTS assay to identify small molecule antagonists of the thyrotropin-releasing hormone receptor (TRHR) signaling pathway (AID 1346877; active = well fitted inhibition curve with a large enough effect in the repeat runs, not every such curve was filed as active; also: series mostly up to about 51 µM)
# Sequence of Thyrotropin-releasing hormone receptor (Homo sapiens) (P34981 whole entry, looked up): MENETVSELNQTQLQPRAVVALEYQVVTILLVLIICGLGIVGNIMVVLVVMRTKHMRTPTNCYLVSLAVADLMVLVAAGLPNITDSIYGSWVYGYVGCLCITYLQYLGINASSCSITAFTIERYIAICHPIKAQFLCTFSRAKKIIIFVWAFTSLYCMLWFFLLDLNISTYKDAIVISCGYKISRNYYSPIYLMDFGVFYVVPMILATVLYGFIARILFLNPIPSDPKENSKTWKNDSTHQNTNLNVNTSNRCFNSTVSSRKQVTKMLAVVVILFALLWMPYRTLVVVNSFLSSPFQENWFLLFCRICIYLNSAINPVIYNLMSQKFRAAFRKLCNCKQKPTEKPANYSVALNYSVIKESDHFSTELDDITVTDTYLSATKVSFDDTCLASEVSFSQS
# How it was run: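 Cells (TRHR-HEK293) are plated and kept 18 h at 37 °C/5% CO2. A calcium-sensitive dye is added for 2 h, compound follows for 5 min at room temperature, and TRH is then given at 1 nM final.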
smiles,measurement,setting,value
CCCCCCCCCC(C)C=O (configuration not stated),Potency,[1],inactive
same,Potency,[2],inactive
same,Potency,[3],inactive
same,Potency,[4],inactive
same,Potency,[5],inactive
same,Potency,[6],43.3 µM (active)
same,outcome,[7],inactive
same,outcome,[8],inactive
same,outcome,[9],inactive
same,outcome,[10],inactive
CC(C)Cc1nccs1,Potency,[1],inactive
same,Potency,[2],inactive
same,Potency,[3],inactive
same,Potency,[4],inactive
same,Potency,[5],inactive
same,Potency,[6],inactive
same,outcome,[7],inactive
same,outcome,[8],inactive
same,outcome,[9],inactive
same,outcome,[10],inactive
O=C(O)c1ccc2c(c1)nc(C(=O)NC1CCN(C3CC3)CC1)n2Cc1cc(-c2ccc(Cl)s2)on1,"activity change, negative = inhibition",[1],2.44% [at 19 µM]
same,"activity change, negative = cytotoxicity",[2],7.53% [at 19 µM]
same,activation,[3],1.53% [at 19 µM]
same,"activity change, negative = inhibition",[4],-15.4% [at 18.9 µM]
same,"activity change, negative = cytotoxicity",[5],-14.4% [at 18.9 µM]
same,"activity change, negative = cytotoxicity",[6],-20.4% [at 19 µM]
same,"viability change, negative = cytotoxic",[7],0.205% [at 15.8 µM]
same,"activity change, negative = cytotoxicity",[8],20.2% [at 15.8 µM]
same,"activity, negative = inhibition",[10],0.0336% [at 10.5 µM]
O=P(c1ccccc1)(c1ccccc1)c1ccccc1,Potency,[1],inactive
same,Potency,[2],inactive
same,Potency,[3],inactive
same,Potency,[4],inactive
same,Potency,[6],inactive
same,outcome,[7],inactive
same,outcome,[8],inactive
same,outcome,[9],inactive
same,outcome,[10],inactive
CC(C)CC(C)(C)C,Potency,[1],inactive
same,Potency,[2],inactive
same,Potency,[3],inactive
same,Potency,[5],inactive
same,Potency,[6],31.8 µM (active)
same,outcome,[7],inactive
same,outcome,[8],inactive
same,outcome,[9],inactive
same,outcome,[10],inactive
CCN(CCCCOC(=O)c1ccc(OC)c(OC)c1)C(C)Cc1ccc(OC)cc1 (configuration not stated),Potency,[1],29.8 µM (active)
same,Potency,[2],inactive
same,Potency,[3],inactive
same,Potency,[4],inactive
same,Potency,[5],inactive
same,outcome,[7],inactive
same,outcome,[8],inactive
same,outcome,[9],inactive
same,outcome,[10],inactive
CCCN(C1CCN(C(=O)C2CCNCC2)CC1)[C@@H]1CCc2ccc(OC)cc2C1,Potency,[1],inactive
same,Potency,[2],inactive
same,Potency,[3],inactive
same,Potency,[4],inactive
same,Potency,[5],inactive
same,outcome,[7],inactive
same,outcome,[8],inactive
same,outcome,[9],inactive
CCOc1ccc2c(c1)C(C)CC(C)(C)N2 (configuration not stated),Potency,[1],inactive
same,Potency,[2],inactive
same,Potency,[3],inactive
same,Potency,[5],inactive
same,Potency,[6],inactive
same,outcome,[7],inactive
same,outcome,[8],inactive
same,outcome,[9],inactive
same,outcome,[10],inactive
CCCCCCOC(=O)c1ccccc1,Potency,[1],inactive
same,Potency,[2],inactive
same,Potency,[3],inactive
same,Potency,[5],15.4 µM (active)
same,Potency,[6],17.2 µM (active)
same,outcome,[7],inactive
same,outcome,[8],inactive
same,outcome,[9],inactive
same,outcome,[10],inactive
N#C[C@@H]1CC(F)(F)CN1C(=O)CNC1CC2CCC(C1)N2c1ncccn1 (some centres not stated),Potency,[1],inactive
same,Potency,[2],inactive
same,Potency,[3],inactive
same,Potency,[5],inactive
same,Potency,[6],inactive
same,outcome,[7],inactive
same,outcome,[8],inactive
same,outcome,[9],inactive
O=Cc1ccc([N+](=O)[O-])cc1,Potency,[1],inactive
same,Potency,[2],inactive
same,Potency,[3],inactive
same,Potency,[4],inactive
same,Potency,[5],inactive
same,outcome,[7],inactive
same,outcome,[8],inactive
same,outcome,[9],inactive
O=C(Cl)c1ccc(F)c(Cl)c1,Potency,[1],inactive
same,Potency,[2],inactive
same,Potency,[3],inactive
same,Potency,[4],inactive
same,Potency,[5],inactive
same,outcome,[7],inactive
same,outcome,[8],inactive
same,outcome,[9],inactive
same,outcome,[10],inactive
Cc1ccc(S(=O)(=O)NC(=O)NC2CCCC2)cc1,Potency,[1],inactive
same,Potency,[2],inactive
same,Potency,[3],inactive
same,Potency,[4],inactive
same,Potency,[5],inactive
same,outcome,[7],inactive
same,outcome,[8],inactive
same,outcome,[9],inactive
same,outcome,[10],inactive
Clc1ccccc1-c1nc(-c2ccncc2)no1,Potency,[1],inactive
same,Potency,[2],inactive
same,Potency,[3],inactive
same,Potency,[4],26.6 µM (active)
same,outcome,[7],inactive
same,outcome,[8],inactive
same,outcome,[9],inactive
same,outcome,[10],inactive
O=C(O)c1ccccc1-n1cc(C(=O)O)c(=O)c2cc(Nc3c(F)cc(F)cc3Cl)c(Cl)cc21,Potency,[1],inactive
same,Potency,[2],inactive
same,Potency,[3],inactive
same,Potency,[4],inactive
same,Potency,[5],inactive
same,outcome,[7],inactive
same,outcome,[8],inactive
same,outcome,[9],inactive
O=C(O)COCC(=O)O,Potency,[1],inactive
same,Potency,[2],inactive
same,Potency,[3],inactive
same,Potency,[4],inactive
same,Potency,[5],inactive
same,outcome,[7],inactive
same,outcome,[8],inactive
same,outcome,[9],inactive
same,outcome,[10],inactive
CCCCCCCCCCCCSC#N,Potency,[1],inactive
same,Potency,[2],inactive
same,Potency,[3],inactive
same,Potency,[5],inactive
same,Potency,[6],inactive
same,outcome,[7],inactive
same,outcome,[8],inactive
same,outcome,[9],inactive
CC(C)(C)c1cc(C=O)cc(C(C)(C)C)c1O,Potency,[1],inactive
same,Potency,[2],inactive
same,Potency,[3],inactive
same,Potency,[5],inactive
same,Potency,[6],inactive
same,outcome,[7],inactive
same,outcome,[8],inactive
same,outcome,[9],inactive
same,outcome,[10],inactive
CCCCCC1CCC(=O)O1 (configuration not stated),Potency,[1],inactive
same,Potency,[2],inactive
same,Potency,[3],inactive
same,Potency,[4],inactive
same,Potency,[5],inactive
same,outcome,[7],inactive
same,outcome,[8],inactive
same,outcome,[9],inactive
same,outcome,[10],inactive
COC(=O)/C=C/C(C)=C\C=C\C(C)=C\C=C\C=C(C)\C=C\C=C(C)\C=C\C(=O)O,Potency,[1],inactive
same,Potency,[2],inactive
same,Potency,[3],inactive
same,Potency,[4],inactive
same,Potency,[6],inactive
same,outcome,[7],inactive
same,outcome,[8],inactive
same,outcome,[9],inactive
same,outcome,[10],inactive
O=[N+]([O-])c1ccccc1CCO,Potency,[1],inactive
same,Potency,[2],inactive
same,Potency,[3],inactive
same,Potency,[5],inactive
same,Potency,[6],inactive
same,outcome,[7],inactive
same,outcome,[8],inactive
same,outcome,[9],inactive
same,outcome,[10],inactive
CCCCCCC/C=C/C=O,Potency,[1],inactive
same,Potency,[2],inactive
same,Potency,[3],inactive
same,Potency,[4],inactive
same,Potency,[5],inactive
same,outcome,[8],inactive
same,outcome,[9],inactive
same,outcome,[10],inactive
CCCCC(CC)COCCC#N (configuration not stated),Potency,[1],inactive
same,Potency,[2],inactive
same,Potency,[3],inactive
same,Potency,[5],inactive
same,Potency,[6],inactive
same,outcome,[7],inactive
same,outcome,[8],inactive
same,outcome,[9],inactive
same,outcome,[10],inactive
C=CC(=O)NC(C)(C)C,Potency,[1],inactive
same,Potency,[2],inactive
same,Potency,[3],inactive
same,Potency,[4],inactive
same,Potency,[5],inactive
same,outcome,[7],inactive
same,outcome,[8],inactive
same,outcome,[9],inactive
same,outcome,[10],inactive
O=[N+]([O-])c1ccc(Cl)cc1Cl,Potency,[1],inactive
same,Potency,[2],inactive
same,Potency,[3],24 µM (active)
same,Potency,[4],inactive
same,Potency,[5],inactive
same,outcome,[7],inactive
same,outcome,[8],inactive
same,outcome,[9],inactive
same,outcome,[10],inactive
CC1(C)[C@@H]2CC[C@]3(C2)[C@@H]1C(=O)CCC3(C)C,Potency,[1],inactive
same,Potency,[2],inactive
same,Potency,[3],inactive
same,Potency,[5],inactive
same,Potency,[6],27.3 µM (active)
same,outcome,[7],inactive
same,outcome,[8],inactive
same,outcome,[9],inactive
CCCCCCCCCCCCCCCCCCCl,"activity change, negative = inhibition",[1],0.518% [at 8.39 µM]
same,"activity change, negative = cytotoxicity",[2],-0.0193% [at 8.39 µM]
same,activation,[3],-0.486% [at 8.39 µM]
same,"activity change, negative = cytotoxicity",[5],-19.4% [at 8.39 µM]
same,"activity change, negative = cytotoxicity",[6],-1.64% [at 8.39 µM]
same,"viability change, negative = cytotoxic",[7],-4.8% [at 6.97 µM]
same,"activity change, negative = cytotoxicity",[8],3.73% [at 6.97 µM]
same,activation,[9],1.95% [at 6.97 µM]
same,"activity, negative = inhibition",[10],0.326% [at 4.65 µM]
